# Where “and” joins values, the source holds several entries; their conditions need not be identical. Equal values may be shown once. Results filed as inconclusive are left out. Entries that show only a call come without a potency. A structure can be active in one record and inactive in another. Calls of active or inactive are those of the source. Unless noted, calls follow the shape of the dose curve; as a rule, active = well fitted curve in the direction sought with a large enough effect; inconclusive = small, poorly fitted or top-dose-only effect, or another doubt; inactive = no such curve, though single readings can be large; an effect the other way counts as inactive or inconclusive.
# Columns and labels:
# [1] = qHTS assay to identify small molecule inhibitors of chordoma cells - UCH-1 (AID 1259355); also: nearly all actives have a fitted effect of over 55% in size; also: potency is read from the fitted curve at half-maximal effect; series mostly up to about 46 µM
# In short: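 A 48hr growth-inhibition format: each drug tested at 15 concentrations together with added auranofin, camptothecin, doxorubicin, rubitecan and topotecan, with cell viability quantified as CellTiter-Glo luminescence.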
# [2] = qHTS assay to identify small molecule inhibitors of chordoma cells - UCH-2 (AID 1259356); also: potency is read from the fitted curve at half-maximal effect
# [3] = P-glycoprotein substrates identified in KB-3-1 adenocarcinoma cell line, qHTS therapeutic library screen (AID 1346986); also: nearly all actives have a fitted effect of over 60% in size;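 also: potency is read from the fitted curve at half-maximal effect; potency is for cytotoxicity meaning loss of cell viability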
# In short: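 72 h cell-killing screen, 500 cells/well, CellTiter-Glo luminescence. Paired lines KB-3-1/KB-8-5-11; P-gp dependence checked by tariquidar co-treatment and HEK-293 MDR-19 versus empty-vector cells.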
# [4] = P-glycoprotein substrates identified in KB-8-5-11 adenocarcinoma cell line, qHTS therapeutic library screen (AID 1346987); also: nearly all actives have a fitted effect of over 65% in size; also: potency is read from the fitted curve at half-maximal effect
# In short: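 Luminescence from CellTiter-Glo, read 5 min after addition, quantified survival of KB-8-5-11 (P-gp-overexpressing) cells exposed to compounds for 72 h. AC50 was derived from concentration-response curves.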
# [5] = Natriuretic polypeptide receptor (hNpr1) antagonism - Pilot counterscreen GloSensor control cell line (AID 1347045; calls by dose curve; also: series mostly up to about 38 µM)
# In short: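 Cells were first seeded and incubated overnight at 37C, then loaded with 2% GloSensor substrate for 2 h. Compounds were added for 30 min at room temperature, followed by a baseline read, 50 uM SNP and a final read after 20 min.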
# [6] = Identifying Small Molecule Inhibitors of Pancreatic Cancer Stem Cells (A2780, Spheroid) (AID 1259357); conditions: Potency: A2780 spheroid viability;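 also: spheroids pre-formed over 14 days in stem cell medium on hydrogel; compound exposure lasted 48 h before the ATP luminescence read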
# In short: (§1)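 Endpoint: ATP-based luminescence, 48 h drug exposure. Bortezomib at 9.2 uM final as full-kill control; DMSO vehicle as negative control; activity normalized between vehicle and cell-free wells.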
# [7] = Identifying Small Molecule Inhibitors of Pancreatic Cancer Stem Cells (Panc1, Spheroid) (AID 1259359);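 also: compound exposure lasted 48 h before reading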
# In short: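 Adherent (2D) versus sphere (3D) formats; spheres generated 14 d in SCM beforehand. Compound transferred by pin tool after 4 h, 48 h incubation, CellTiter-Glo endpoint.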
# [8] = Identifying Small Molecule Inhibitors of Pancreatic Cancer Stem Cells (SN12C, Spheroid) (AID 1259360); conditions: Potency: SN12C spheroid viability
# Excerpt: Progenitor-like cancer cells, often referred to as cancer stem cells (CSC), are believed to be the drivers of therapeutic resistance and rapid recurrence. CSCs are postulated to reside in specific niches characterized by low oxygen tension, limited nutrient supply, and high redox load. Selectively targeting CSC, alone or in combination with cytotoxic agents, as a means to produce durable remissions is an appealing concept. Modeling these cells in in vitro setting is an important step in finding new therapies and/or targets. Multiple reports highlight that forcing cells in culture into 3-dimensionaly architectures (spheroids) re-establishes key progenitor-like transcriptional signatures. Pancreatic cancer is among the diseases with the most dismal outlook which is driven, largely, by recurance following front-line therapies. […] In hopes of deriving new insight into the targeting of these pancreatic CSCs we examined three established pancreatic cancer cell lines in cytotoxicity assays versus a collection of approved and investigational drugs. Importantly, we screened these lines as traditional monolayer (2D) and spheroid (3D) formats to gain an appreciation of agents with differential activity.
# Multicellular tumor spheroids from Panc1, MiaPaCa-2, and the primary low-passage tissue culture line SB.06 were seeded in stem cell media (SCM) in nonadherent 6-well plates coated with hydrogel (Corning Life Sciences, Chelmsford, Mass) and pancreatic spheres generated for 14 days before screening. Cells were seeded into 1536-well solid-bottom white tissue culture treated Greiner Bio One Plates (789173-F) using a MultiDrop Combi (Thermofisher Scientific) dispenser and a small sterile cassette. One column was media alone to be used as a :"no cells" control. The plates were then covered with sterilized stainless steel gasketed lids from Kalypsys. After allowing cells to attach for 4 hours, 23 nL of test compound or control (negative control DMSO and positive control 9.2 uM Bortezomib-final) were added from a 1536-well polypropylene compound source plate to each well using a 1536 head pin tool from Kalypsys. Cells were then incubated for 48 hours at 37C, 95% relative humidity and 5% CO2. After 48 hours, plates were removed from the incubator and 3 uL of CellTiter-Glo (Promega) was added using an Aurora Flying Reagent Dispenser Bioraptor. Plates were incubated at room temperature for 10 minutes prior to reading the luminescence on the Viewlux (PerkinElmer). The relative luciferase units are used to calculate the percent activity using the activity of DMSO in the cells and no cells columns for normalization of no inhibition and full inhibition respectively.
# [9] = Identifying Small Molecule Inhibitors of Pancreatic Cancer Stem Cells (A278, Adherent) (AID 1259361);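 also: viability read after 48 h compound exposure; nearly all actives have a fitted effect of over 35% in size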
# In short: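 After a 4 h attachment period, compounds were pinned into wells and cultures held 48 h under standard incubator conditions. Viability was then measured as CellTiter-Glo luminescence following 10 min at room temperature.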
# [10] = Identifying Small Molecule Inhibitors of Pancreatic Cancer Stem Cells (Panc1, Adherent) (AID 1259362); conditions: Potency: viability;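 also: compound exposure lasted 48 h before the viability read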
# In short: as §1
smiles,measurement,setting,value
CC1OC(C)OC(C)O1 (centres undefined),Potency,[1],inactive
same,Potency,[2],inactive
O=C1CC[C@@]2(O)[C@H]3Cc4ccc(O)c5c4[C@@]2(CCN3CC2CC2)[C@H]1O5,Potency,[1],inactive
same,Potency,[2],inactive
same,Potency,[3],inactive
same,Potency,[4],inactive
CC(C)(C)CC(C)(C)c1ccc(O)cc1,Potency,[1],inactive
same,Potency,[2],inactive
same,Potency,[4],inactive
CCCC(C)(COC(N)=O)COC(=O)NC(C)C (centres undefined),Potency,[1],inactive
same,Potency,[2],inactive
same,Potency,[3],inactive
same,Potency,[4],inactive
same,Potency,[5],inactive
COc1ccc(C(=O)c2c(C)n(CCN3CCOCC3)c3ccccc23)cc1,Potency,[1],inactive
same,Potency,[2],inactive
same,Potency,[6],inactive
same,Potency,[4],inactive and 5.8 µM (active)
CN1C(=S)CN=C(c2ccccc2)c2cc(Cl)ccc21,Potency,[1],inactive
same,Potency,[2],inactive
Cc1ccc(-c2nc3ccc(C)cn3c2CC(=O)N(C)C)cc1,Potency,[1],inactive
same,Potency,[2],inactive
Cn1c(CCCC(=O)O)nc2cc(N(CCCl)CCCl)ccc21,Potency,[1],inactive
same,Potency,[2],inactive
same,Potency,[6],inactive
same,outcome,[7],inactive
same,Potency,[8],inactive
same,IC50 (viability decrease),[9],inactive
same,Potency,[10],inactive
same,Potency,[4],inactive
Oc1ccccc1-c1ccccc1,Potency,[1],inactive
same,Potency,[2],inactive
same,Potency,[4],inactive
C[C@H]1O[C@@H](O[C@H]2[C@@H](O)C[C@H](O[C@H]3[C@@H](O)C[C@H](O[C@H]4CC[C@@]5(C)[C@H](CC[C@@H]6[C@@H]5CC[C@]5(C)[C@@H](C7=CC(=O)OC7)CC[C@]65O)C4)O[C@@H]3C)O[C@@H]2C)C[C@H](O)[C@@H]1O,Potency,[1],0.112 µM (active)
same,Potency,[2],0.0461 µM (active)
same,Potency,[4],65.1 nM (active) and 76.9 nM (active)
COc1ccc2c(c1OC)CN1CCc3cc4c(cc3C1C2)OCO4 (centres undefined),Potency,[1],inactive
same,Potency,[2],inactive
same,Potency,[3],9.2 µM (active)
same,Potency,[4],inactive
Clc1ccc(CCC(Cn2ccnc2)Sc2c(Cl)cccc2Cl)cc1 (centres undefined),Potency,[1],inactive
same,Potency,[2],inactive
CC[C@@H](CO)NC(=O)[C@@H]1C=C2c3cccc4[nH]cc(c34)C[C@H]2N(C)C1,Potency,[1],inactive
same,Potency,[2],inactive
O=C(NC(O)C(Cl)(Cl)Cl)NC(O)C(Cl)(Cl)Cl (centres undefined),Potency,[1],inactive
same,Potency,[2],inactive
same,Potency,[4],inactive
c1ccc2c(c1)Nc1ccccc1S2,Potency,[1],inactive
same,Potency,[2],inactive
same,Potency,[4],inactive
CCN(CC)C(=O)N[C@@H]1C=C2c3cccc4[nH]cc(c34)C[C@@H]2N(C)C1,Potency,[1],inactive
same,Potency,[2],inactive
Clc1ccc(COC(Cn2ccnc2)c2ccc(Cl)cc2Cl)cc1 (centres undefined),Potency,[1],inactive
same,Potency,[2],inactive
CCN(CC)CCN1C(=O)CN=C(c2ccccc2F)c2cc(Cl)ccc21,Potency,[1],inactive
same,Potency,[2],inactive
CC(C)(C)NCC(O)c1cc(Cl)c(N)c(Cl)c1 (centres undefined),Potency,[1],inactive
same,Potency,[2],inactive
same,Potency,[4],inactive
CCC(C(N)=O)N1CCCC1=O (centres undefined),Potency,[1],inactive
same,Potency,[2],inactive
same,Potency,[4],inactive
CC(C)(N)Cc1ccc(Cl)cc1,Potency,[1],inactive
same,Potency,[2],inactive
same,Potency,[4],inactive
O=c1[nH]c2ccccc2n1CCCN1CCC(n2c(=O)[nH]c3cc(Cl)ccc32)CC1,Potency,[1],inactive
same,Potency,[2],inactive
CCN(C(C)=O)c1cccc(-c2ccnc3c(C#N)cnn23)c1,Potency,[1],inactive
same,Potency,[2],inactive
same,Potency,[4],inactive
CC[N+](CC)(CC)CC,Potency,[1],inactive
same,Potency,[2],inactive
same,Potency,[4],inactive
C#CCOC(C(=O)OCCN(C)C)(c1ccccc1)c1ccccc1,Potency,[1],inactive
same,Potency,[2],inactive
same,Potency,[4],inactive
COc1ccc(C(CN(C)C)C2(O)CCCCC2)cc1 (centres undefined),Potency,[1],inactive
same,Potency,[2],inactive
same,Potency,[4],inactive
O=P1(NCCCl)OCCCN1CCCl (centres undefined),Potency,[1],inactive
same,Potency,[2],inactive
same,Potency,[4],10.5 µM (active)
CN(C)[C@@H]1C(=O)C(C(N)=O)=C(O)[C@@]2(O)C(=O)C3=C(O)c4c(O)cccc4[C@@](C)(O)[C@H]3C[C@@H]12,Potency,[1],inactive
same,Potency,[2],inactive
same,Potency,[4],inactive
CC(C)=CC1C(C(=O)OCc2cccc(Oc3ccccc3)c2)C1(C)C (centres undefined),Potency,[1],inactive
same,Potency,[2],inactive
same,Potency,[4],inactive
CC(C)CC(N(C)C)C1(c2ccc(Cl)cc2)CCC1 (centres undefined),Potency,[1],inactive
same,Potency,[2],inactive
same,Potency,[4],inactive
NCCc1cc(O)c(O)cc1O,Potency,[1],inactive
same,Potency,[2],inactive
same,Potency,[4],inactive
CNCC(O)c1ccc(O)cc1 (centres undefined),Potency,[1],inactive
same,Potency,[2],inactive
same,Potency,[3],inactive
same,Potency,[4],inactive
same,Potency,[5],inactive
C=C1C[C@@H]2[C@H](CC[C@]3(C)C(=O)CC[C@@H]23)[C@@]2(C)C=CC(=O)C=C12,Potency,[1],inactive
same,Potency,[2],inactive
Oc1cccc2cccnc12,Potency,[1],inactive
same,Potency,[2],inactive
same,Potency,[4],inactive
